Peg3 promoter: reduces Peg3 promoter-driven luciferase expression in HeLa; HeLa PEG-Prom luciferase reporter, luminescence, overnight; inhibition, % at 20 µM; hit rate 1.7% among 360,000; AID 588405;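 active = inhibition of at least 50% at 20 µM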
CF NFkB block: blocks PAF-induced NF-kB reporter in cystic fibrosis cells | KKLEB NF-kB-GFP reporter, GFP fluorescence overnight | inhibition, % at 5 µM | hit rate 0.86% among 360,000;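 active = at least 50% inhibition at 5 µM, scaled per plate between neutral and stimulator controls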;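 also: PAF is a Pseudomonas aeruginosa culture filtrate used as stimulus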
TRPM1 prom inh: MITF TRPM1 promoter inhibition in SK-MEL-5 cells; inhibition, % at 12.5 µM; SK-MEL-5 TRPM1 promoter luciferase, 24 h; hit rate 0.83% among 330,000;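 active = mean inhibition across replicates of 60% or more, whatever share of single replicates reaches that level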
HIF-2a block: inhibitors of HIF-2a. AID 624352. hit rate 0.72% among 360,000. 786-0 RCC cells HIF-2a reporter, luciferase luminescence, overnight. inhibition, % at 18.8 µM;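 active = inhibition of the luminescence signal of 40% or more relative to plate controls, in a single-dose primary screen at 18.75 µM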
LMP1 NFkB inh: inhibitors of Epstein-Barr LMP1-induced NF-kappaB reporter; LMP1-induced NF-kappaB luciferase reporter cells, luminescence; inhibition, % at 12.5 µM; hit rate 0.69% among 350,000; in the data active = inhibition above about 41%
KKLEB cytotox: CF airway cell cytotoxicity counter-screen; KKLEB CF airway cells viability, ATPlite luminescence, overnight; hits give low values; cells stimulated with P. aeruginosa culture filtrate; activity change (cytotoxicity), % at 5 µM; hit rate 0.36% among 360,000; AID 602141;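 active = corrected activity change at or below -50% at 5 µM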
Of the large screens only hits and unclear results are named; the others gave an inactive call. Rows were chosen to be rich in hits. Some 3% of all compounds tested hit in one or more screens of this group.

COc1ccc(-c2nc(NC(=O)c3ccc(OCC(=O)N4CCOCC4)c(OC)c3)sc2C)cc1	Peg3 promoter 65.9
CC(NS(=O)(=O)c1cc2c3c(c1)CCN3C(=O)CC2)c1ccccc1 (stereo not drawn)	none (no result: TRPM1 prom inh)
COc1ccc(-c2csc(N(CCc3ccccc3)C(=O)COc3ccccc3)n2)cc1	none
COc1ccccc1/C=C/C(=O)c1cc(Br)ccc1OC(=O)c1ccco1	HIF-2a block 87
CC(C)CC(N)c1csc(Nc2ccc(C(F)(F)F)cn2)n1 (stereo not drawn)	Peg3 promoter 102 (no result: TRPM1 prom inh, LMP1 NFkB inh)
O=C1c2ccccc2C(c2nnnn2-c2ccc3ccccc3c2)N1C1CC1 (stereo not drawn)	none (no result: Peg3 promoter, CF NFkB block, TRPM1 prom inh, LMP1 NFkB inh, KKLEB cytotox)
Cc1c(C(=O)N2CCN(c3ccccn3)CC2)sc2ncnc(N3CCN(c4ccccc4)CC3)c12	none
COCCn1c(=NC(=O)c2ccc(S(=O)(=O)N3CCc4ccccc4C3)cc2)sc2cc(OC)ccc21	CF NFkB block 55.3, KKLEB cytotox -68.9
CC(C)c1ccc(NC(=O)C2(C)Cc3c(-c4ccccc4)ccnc3O2)cc1 (stereo not drawn)	none (no result: TRPM1 prom inh, LMP1 NFkB inh)
CCc1c(C)nc2[nH]ncn2c1=O	none
C/C(=C\c1ccc(C(=O)O)cc1)c1ccc2c(c1)C(C)(C)CCC2(C)C	CF NFkB block 91
COc1ccc(C(=O)/C=C/c2ccc(N3CCCCC3)c([N+](=O)[O-])c2)c(OC)c1	HIF-2a block 41
COc1cc(-c2ccc(N3C(c4ccsc4)=Cc4ccc(F)cc4C3c3c[nH]c4ccc(C#N)cc34)cc2)cc(OC)c1OC (stereo not drawn)	none (no result: Peg3 promoter, CF NFkB block, TRPM1 prom inh, LMP1 NFkB inh, KKLEB cytotox)
CCCC1=Nc2cc(C(=O)NCCCOCC)ccc2Sc2ccccc21	TRPM1 prom inh 72
C(=C\c1ccccc1)/CN1CCN(C(c2ccccc2)c2nnnn2C2CCCCC2)CC1 (stereo not drawn)	none (no result: TRPM1 prom inh, LMP1 NFkB inh)
Cn1c(=NC(=O)C2CC2)sc2cccc(F)c21	LMP1 NFkB inh 60
CC(C)(C)OC(=O)NCc1ccc(NC(=O)c2nc[nH]c2C(=O)NCCCCCCNC(=O)c2[nH]cnc2C(=O)Nc2ccc(CNC(=O)OC(C)(C)C)cc2)cc1	Peg3 promoter 100.9, CF NFkB block 87.9, KKLEB cytotox -83.2
CC(=O)Nc1cc2nn(-c3ccccc3)nc2cc1Cl	none
Cc1cc(C)c(NC(=S)NC(NC(=O)c2ccccc2)C(Cl)(Cl)Cl)c(C)c1 (stereo not drawn)	Peg3 promoter 69.0
COc1ccccc1OCCn1cc(/C=C(\C#N)C(=O)NCc2ccco2)c2ccccc21	none
CCC(=O)N(c1nnc(SC(C)C(=O)Nc2ccc(N3CCOCC3)cc2)s1)C1CC1 (stereo not drawn)	none (no result: TRPM1 prom inh)
O=C(NCc1ccc(F)cc1)N1[C@H]2CC[C@@H]1C=C(c1ccc(F)cc1OCc1ccccc1)C2	none (no result: TRPM1 prom inh)
CCNC(=O)C1(C)CCCN(C(=O)c2sc(-c3ccccc3)nc2C)C1 (stereo not drawn)	none (no result: TRPM1 prom inh, LMP1 NFkB inh)
Cc1nnc(N2CCOCC2)c2nn(-c3ccccc3)c(C)c12	none
CCCCNC(=O)C1(C)CCC(=O)N1CCOC (stereo not drawn)	none (no result: TRPM1 prom inh, LMP1 NFkB inh)
COc1ccc(/C=C2\SC(=Nc3ccccc3OC)NC2=O)cc1	CF NFkB block 56
Cc1cccc(Nc2nc(NCc3ccco3)c3ccccc3n2)c1	Peg3 promoter 84.9, LMP1 NFkB inh inconclusive
COCCNc1nnnc2c1sc1nc(N3CCOCC3)c3c(c12)CC(C)(C)OC3	none
CC1=CC(C)C(=O)N(C)C(C)=C1 (stereo not drawn)	none (no result: TRPM1 prom inh)
O=C(/C=C/c1ccnc2ccccc12)c1cccs1	Peg3 promoter 101.7, CF NFkB block 60.9
COc1ccc(-c2n(Cc3ccccc3)c3ccccc3[n+]2Cc2ccccc2)cc1	TRPM1 prom inh 80
OCc1cc(C(O)CNCCCCCCOCCCCc2ccccc2)ccc1O (stereo not drawn)	LMP1 NFkB inh 55
O=C(c1cc(-c2ccc3c(c2)OCO3)on1)N1CCOCC1	LMP1 NFkB inh 62
CN1C2=NCCN2C(=O)c2cc(Cl)ccc21	none
CC1CCN(c2ccc(NC(=O)c3ccc([N+](=O)[O-])o3)cc2)CC1	Peg3 promoter 105.9, CF NFkB block 95.3, TRPM1 prom inh 81.4, HIF-2a block 52.9, KKLEB cytotox -98.2
COc1ccc(N2C3=[N+](CC2(C)O)c2ccccc2CC3)cc1 (stereo not drawn)	LMP1 NFkB inh 69
Cc1ccc(NC(=O)c2ncn(CCCN3CCN(Cc4cccc5ccccc45)CC3)n2)cc1C	Peg3 promoter 97
Cn1cc(-c2ccc(C(=O)Nc3cccc(Oc4ccccc4)c3)c3occc23)cn1	none (no result: TRPM1 prom inh, LMP1 NFkB inh)
CCc1nc2ccc(C(=O)NCCCn3ccnc3)cn2c1N(C)Cc1cc2ccccc2s1	none (no result: TRPM1 prom inh, LMP1 NFkB inh)
O=C(NC1C(=O)NNC1c1ccccc1)c1ccccc1 (stereo not drawn)	LMP1 NFkB inh 44.2
CCCCCCc1cc2cc(C(=O)NCc3ccccc3)c(=N)oc2cc1O	none
COc1ccc(-c2sc3ccccc3c2-c2ccc(OCCN(C)C)cc2)cc1	Peg3 promoter 101, TRPM1 prom inh 76
O=C(c1cc(-c2ccco2)on1)N1CCN(C(c2ccccc2)c2ccccc2)CC1	TRPM1 prom inh 75
OC[C@@H](O)[C@@H](O)[C@H](O)[C@H](O)CO	LMP1 NFkB inh 47
COCCCn1cc(CN(C)C2CN(Cc3cn(CCCOC)nn3)S(=O)(=O)C2)nn1 (stereo not drawn)	none (no result: Peg3 promoter, CF NFkB block, TRPM1 prom inh, LMP1 NFkB inh, KKLEB cytotox)
Cc1ccc2c(C)nc(Nc3nc(CSc4nnnn4-c4ccccc4)cc(=O)[nH]3)nc2c1	Peg3 promoter 52.6
CCOc1cc(/C=N/Nc2cc(C)nc(-n3nc(C)cc3C)n2)ccc1O	TRPM1 prom inh inconclusive, LMP1 NFkB inh 70
COc1cc(OC)c2c(-c3ccccc3)cc(=O)oc2c1C(CCN1CCCCC1)c1ccc2c(c1)OCO2 (stereo not drawn)	Peg3 promoter 102
COc1ccc(-n2ncc3c(SCC(=O)OC(C)C)ncnc32)cc1	none (no result: TRPM1 prom inh)
COc1cc2cc3c(N)c(C(=O)Nc4sc(C)c(C)c4C#N)sc3nc2cc1OC	CF NFkB block 89, KKLEB cytotox -100
CCCCCCc1cc2cc(C(=O)Nc3ccccc3)c(=O)oc2cc1O	CF NFkB block 78.8, TRPM1 prom inh 71.7, KKLEB cytotox -83.0
COc1ccccc1N=Nc1ccc(O)c2ncccc12	none
COc1ccc(CCNC(=O)Nc2nnc([C@@H]3C[C@H](O)[C@@H](CO)O3)s2)cc1OC	none (no result: TRPM1 prom inh, LMP1 NFkB inh)
CC1CCN(CCNC(=O)c2ccc3c(=O)n(Cc4ccc(Cl)cc4)c(=S)[nH]c3c2)CC1	Peg3 promoter 95
CC[n+]1c(/C=C/Nc2ccccc2)sc2ccccc21	none
